# Source: PubChem BioAssay (NCI)
# Compounds without any hit were thinned out: in the full panel of roughly 83,000, 20% have a hit.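 Plates (96-well) were seeded with cells, treated with compound at one concentration, and incubated for 48 hours before percent growth was determined.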 A number with no mark means an inactive call. The source made the active and inactive calls. Rule for the calls: active = growth percent below 10; inactive = the rest.
# Columns and labels:
# Experiment in all cases: NCI-60 one-dose screen, 48 h (100 = growth as untreated, 0 = no growth, -100 = all killed)
# Settings in all cases: 10 µM unless noted
# SR leukemia = tested on: SR leukemia
# RPMI-8226 leukemia = tested on: RPMI-8226 leukemia
# OVCAR-8 ovarian = tested on: OVCAR-8 ovarian
# OVCAR-5 ovarian = tested on: OVCAR-5 ovarian
# OVCAR-4 ovarian = tested on: OVCAR-4 ovarian
# IGROV1 ovarian = tested on: IGROV1 ovarian
# OVCAR-3 ovarian = tested on: OVCAR-3 ovarian
# HS 578T breast = tested on: HS 578T breast
# NCI/ADR-RES ovarian = tested on: NCI/ADR-RES ovarian
# T-47D breast = tested on: T-47D breast
# BT-549 breast = tested on: BT-549 breast
# MDA-MB-435 melanoma = tested on: MDA-MB-435 melanoma
# SW-620 colon = tested on: SW-620 colon
# MCF7 breast = tested on: MCF7 breast
# HCT-116 colon = tested on: HCT-116 colon
# HCC-2998 colon = tested on: HCC-2998 colon
# KM12 colon = tested on: KM12 colon
Compound,growth (SR leukemia),growth (RPMI-8226 leukemia),growth (OVCAR-8 ovarian),growth (OVCAR-5 ovarian),growth (OVCAR-4 ovarian),growth (IGROV1 ovarian),growth (OVCAR-3 ovarian),growth (HS 578T breast),growth (NCI/ADR-RES ovarian),growth (T-47D breast),growth (BT-549 breast),growth (MDA-MB-435 melanoma),growth (SW-620 colon),growth (MCF7 breast),growth (HCT-116 colon),growth (HCC-2998 colon),growth (KM12 colon)
NC(N)=N/N=C(/c1ccccc1)c1ccccc1F,3.14% (active),-36.8% (active),45.5%,76.4%,36.7%,20.7%,-0.0856% (active),38.5%,59.6%,3.86% (active),70.8%,-56% (active),40%,15.9%,-28.7% (active),2.85% (active),13.8%
O=C1CC(c2ccc3c(c2)OCO3)Nc2cc3c(cc21)OCO3 (stereo not drawn),7.67% (active),16.5%,12.7%,44.7%,49.9%,50.4%,-5.26% (active),19.5%,13.5%,59.5%,32.7%,-34.6% (active),25.1%,13.9%,–,17.6%,15.2%
O=C(/C=C/C12c3ccccc3C(c3ccccc31)C1C(=O)N(c3ccccc3)C(=O)C12)c1ccccc1 (stereo not drawn),14.2%,1% (active),27.4%,-12.7% (active),34.1%,-24.5% (active),-61.9% (active),20.7%,14.2%,40.7%,-2.69% (active),-1.64% (active),1.65% (active),14.7%,-57.7% (active),-65% (active),-41.3% (active)
CCNCCNc1cc(-c2ccc(C(F)(F)F)cc2)c(C#N)c2nc3cc(Cl)c(Cl)cc3n12,-49.2% (active),-41.6% (active),-64.1% (active),-92.3% (active),-81.9% (active),-77.8% (active),-88.4% (active),-53.2% (active),-79.2% (active),-53.2% (active),-2.28% (active),-92.6% (active),-81.8% (active),-70.6% (active),-88.3% (active),-88.9% (active),-77.7% (active)
CCCCN1CCN(c2ccc3nc(-c4ccc5nc(-c6cc(OC)c(OC)c(OC)c6)[nH]c5c4)[nH]c3c2)CC1,10.7%,55.9%,56.2%,117%,84.4%,94.2%,67%,45%,102%,66%,80.2%,53.5%,60.3%,19.9%,41.1%,100%,59.3%
COc1ccc2c(c1)/C(=C\c1sc(=S)[nH]c1O)C(C(=O)O)=N2,110%,101%,99%,101%,101%,107%,98.8%,94%,102%,94.3%,109%,100%,95.2%,97.7%,–,103%,99.6%
COc1ccccc1NC(=O)Nc1ccc(-c2nc3ccccc3o2)cc1,69%,96.7%,102%,104%,95.3%,104%,109%,99%,98.4%,68.1%,92.3%,104%,111%,99%,93.7%,106%,105%
O=C(/C=C/C12c3ccccc3C(c3ccccc31)C1C(=O)NC(=O)C12)c1ccccc1 (stereo not drawn),20.9%,5.51% (active),27.3%,26.4%,39.4%,19.8%,2.7% (active),14.4%,5.9% (active),51.7%,23.6%,13.8%,19.1%,9.25% (active),14.3%,10.4%,9.85% (active)
COc1cccc(-c2cnco2)c1OCc1c(C)c(COc2c(OC)cccc2-c2cnco2)c(C)c(COc2c(OC)cccc2-c2cnco2)c1C,64.2%,47.4%,56.7%,74.9%,7.51% (active),80.2%,63.1%,30.8%,81.2%,33.5%,39.2%,54.9%,75%,65.5%,–,99.3%,64.9%
CN(CCC(=O)/C(=C\c1ccccc1)c1ccc(Cl)cc1)Cc1ccccc1,-1.56% (active),-11.3% (active),11.8%,25.2%,89.7%,14.4%,1.15% (active),28.9%,24%,15.3%,12.7%,1.24% (active),4.45% (active),28.3%,2.49% (active),105%,67.1%
Cc1ccc(-n2nnc(C3=NCCc4c3[nH]c3ccc(Cl)cc43)c2C)cc1,52.8%,58.6%,66.8%,80.2%,76.8%,90.5%,83.5%,87.8%,76.3%,35.7%,85.3%,78%,64.8%,77.8%,71.6%,75.5%,57.3%
CCn1c(Sc2nnc(NC(C)=O)s2)nc2c1c(=O)n(C)c(=O)n2C,98.1%,118%,99.7%,90.3%,101%,98.2%,93.1%,86.2%,89.5%,93%,92.8%,98.1%,96.1%,94.8%,97%,92%,106%
N#Cc1c(NC(=O)c2ccc(Br)cc2)sc2c1CCCC2,50.2%,33.3%,64.6%,55.7%,69.6%,53.7%,16.8%,39.1%,16.6%,47.2%,52.2%,-22.8% (active),19.2%,13.1%,22.3%,68.6%,25.3%
CCOc1ccc(-c2nc3ccc(-c4nc5ccc(N6CCN(C)CC6)cc5[nH]4)cc3[nH]2)cc1OCC,8.73% (active),45.8%,14.8%,44.4%,7.29% (active),50.5%,-13.3% (active),11.1%,104%,15.2%,-29.5% (active),-2.53% (active),0.486% (active),7.04% (active),-3.06% (active),-15.9% (active),43%
c1ccc2[nH]c(SSc3nc4ncncc4[nH]3)nc2c1,32.8%,14.6%,23%,44.6%,33.9%,43.5%,22.9%,59.7%,26.2%,46.5%,46.7%,19.7%,36.3%,9.76% (active),20.8%,18.2%,15.1%
CCCCCCCCn1cc(C2=C(c3coc4ccc(OC)cc34)C(=O)NC2=O)c2ccccc21,119%,119%,94.2%,90.8%,106%,104%,107%,101%,101%,115%,87.4%,102%,99.1%,91.8%,104%,104%,104%
CCN(CC)CCCC(C)NCc1ccccc1 (stereo not drawn),111%,107%,93.7%,97.6%,105%,95.6%,104%,115%,106%,105%,85.2%,100%,105%,93.8%,90.8%,99.5%,96.9%
O=C(NC(=S)Nc1ccc(-c2nc3ccccc3[nH]2)cc1)c1ccc2ccccc2c1,5.49% (active),-6.21% (active),28.8%,56.5%,-18.7% (active),52.2%,-45.2% (active),11.3%,28.8%,18.5%,4.76% (active),22.6%,34.2%,36.4%,3.95% (active),66.2%,31.3%
